Compound activity (PubChem BioAssay)
Compounds with a hit are over-represented: about 0.78% of the library has one in this group of screens.
Tb PGK inh: blocks T. brucei phosphoglycerate kinase. 380,000 compounds, 0.043% hits. Potency, µM (series often up to 57.5 µM), usual class: inhibitors. PGK/GAPDH coupled, Kinase-Glo luminescence, 60 min. P07378; note: nearly all actives have a fitted effect of over 60% in size
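Recombinant glycosomal PGK reaction used 1,3-bisphosphoglycerate generated in-well by GAPDH (100nM final) in 100mM TEA pH 7.6, 5mM MgCl2, 0.01% Tween-20. After 60 minutes at room temperature, ATP was read by Kinase-Glo Plus luminescence end-point.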
PI4K2A block: inhibitors of human PI4K2A; purified PI4K2A, ADP-Glo luminescence, 1 h; stronger effect = lower value; activity change, negative = inhibition, % at 76.9 µM; 420,000 compounds, 0.13% hits; AID 1346378; in the data active = activity change below about -50%; inconclusive = mostly about -30% to -49%
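ADP-Glo luminescence measured ADP generated by PI4K2A enzyme (4 ug/mL before mixing) with 1.2 mM PI substrate (pre-mix) and 300 microM ATP (pre-mix). Tris pH7.5 buffer with MgCl2, Triton X-100; 1 h reaction at ambient temperature.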
GLS inh: blocks human kidney-isoform glutaminase activity. Potency, µM (top dose mostly 45.5 µM), usual class: inhibitors. GLS enzymatic activity, qHTS titration. 410,000 compounds, 0.21% hits. O94925. AID 624170
Target sequence (O94925 whole entry, looked up, canonical isoform): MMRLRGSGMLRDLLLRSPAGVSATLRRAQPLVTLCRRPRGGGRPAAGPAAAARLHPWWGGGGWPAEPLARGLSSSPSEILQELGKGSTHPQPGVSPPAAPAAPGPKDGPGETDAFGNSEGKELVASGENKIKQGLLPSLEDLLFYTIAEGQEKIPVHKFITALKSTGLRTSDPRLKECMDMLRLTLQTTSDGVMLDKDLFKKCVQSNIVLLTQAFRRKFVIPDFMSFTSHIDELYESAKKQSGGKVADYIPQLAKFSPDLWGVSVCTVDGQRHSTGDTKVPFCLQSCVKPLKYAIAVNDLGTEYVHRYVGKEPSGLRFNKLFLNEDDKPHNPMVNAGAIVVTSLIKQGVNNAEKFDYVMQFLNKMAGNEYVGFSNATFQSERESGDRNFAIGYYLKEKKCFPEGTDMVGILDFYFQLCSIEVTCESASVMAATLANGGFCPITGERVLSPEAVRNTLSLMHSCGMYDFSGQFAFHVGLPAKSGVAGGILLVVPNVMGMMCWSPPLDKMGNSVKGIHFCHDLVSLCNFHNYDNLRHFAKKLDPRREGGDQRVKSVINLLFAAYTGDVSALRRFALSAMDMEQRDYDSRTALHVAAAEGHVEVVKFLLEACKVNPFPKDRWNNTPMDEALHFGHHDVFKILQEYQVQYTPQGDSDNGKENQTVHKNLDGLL
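hKGA in 45 mM KH2PO4 pH 8.2, 0.02% Tween-20 with pin-transferred compounds; 1 mM L-glutamine (stock) plus glutamate oxidase/HRP/Amplex Red coupling added. Fluorescence read initially and after 30 min at RT.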
CCT modulator: cytosolic chaperonin activity modulation. purified chaperonin ATPase assay, HTRF ADP detection, 30 min. activity change, % (no concentration beside the values), hits read low. 360,000 compounds, 0.3% hits; in the data active = activity change below about -30%
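Nucleotide hydrolysis assay: TRiC at 20–40 nM final (set by batch activity) with 10 uM ATP, 30 min at 37 °C, in presence of 76 uM compound. Detection by competitive ADP HTRF, 30 min ambient.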
PINK1 modulator: PINK1 expression modulation; AID 624263; Potency, µM (series often up to 76.6 µM), actives largely listed as activators; PINK1 immunofluorescence, high-content cytometry, 24 h; 410,000 compounds, 0.2% hits; active = well fitted activation curve with a large enough effect; inconclusive = small, poorly fitted or top-dose-only effect; cell line not stated here; note: nearly all actives have a fitted effect of over 65% in size
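Measures PINK1 amount and localization on or inside mitochondria by immunofluorescence. Stable cells get compounds at 5 concentrations for 24 hours before fixation and staining; CCCP controls included.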
A number is an active result; - = inactive; ? = inconclusive; . = not tested or not shown; [ ] = another dose, or the depositor's remark. Unless noted, calls come from the whole dose curve; as a rule, active = well fitted curve in the direction sought with a large enough effect; inconclusive = small, poorly fitted or top-dose-only effect, or another doubt; inactive = no such curve, though single readings can be large; an effect the other way counts as inactive or inconclusive.

SMILES | Tb PGK inh | PI4K2A block | GLS inh | CCT modulator | PINK1 modulator
CSc1ccc(-c2cccc([N+](=O)[O-])c2)nn1 | - | - | - | - | -
O=C1NC(=O)C(Cc2ccccc2F)(C2CCN(Cc3cccn3-c3cccnc3)CC2)N1 (centres undefined) | . | . | . | . | -
Cc1cccc2sc(N(Cc3cccnc3)C(=O)COc3ccccc3)nc12 | - | - | - | . | ?
Cc1[nH]c(=O)[nH]c(=O)c1Cc1cccc2ccccc12 | - | - | - | -37 | -
Cc1ccc(S(=O)(=O)CC(CN2CCOCC2)N2CCOCC2)cc1 (centres undefined) | - | - | - | - | -
Cc1c(-c2ccccc2)nc2ccccc2c1C(=O)OCC(=O)Nc1ncc(C(F)(F)F)cc1Cl | - | - | - | -53 | -
O=C1CC(CC(=O)N2CC3CCCC2C3)(c2cccc(F)c2)C(=O)N1Cc1cccnc1 (centres undefined) | . | . | . | . | -
CC(=Nc1ccccc1)C1=C(O)C(Cc2ccc(O)cc2)NC1=O (centres undefined) | - | - | - | -68 | -
Cc1ccc(S(=O)(=O)NCC(c2cccnc2)N2CCc3ccccc32)cc1 (centres undefined) | - | - | - | -49 | -
Cc1ccc2nc(/C(C#N)=C\c3ccc(N4CCOCC4)o3)[nH]c2c1 | - | - | - | - | 11µM
Cc1cnc(C)c(-c2cccc3c2OC(CNC(=O)C2(c4ccc(Cl)cc4)CC2)C3)n1 (centres undefined) | . | . | . | . | -
COc1ccc(OCC(O)CN2CCc3ccccc3C2)cc1 (centres undefined) | - | - | - | - | -
CN1CCN(C2=C(Cl)C(=O)c3ccccc3C2=O)CC1 | ? | -55 | - | - | -
COc1ccccc1NS(=O)(=O)c1ccc(-c2cnc(C3CC3)o2)cc1 | - | - | - | -77 | -
O=C(Nc1ccccc1)c1ccccc1NS(=O)(=O)c1ccc(Cl)s1 | - | - | - | - | ?
CC1(C)CC(=O)C2=C(C1)NC(SCC(=O)Nc1ccccc1)=C(C#N)C2c1ccco1 (centres undefined) | - | - | - | - | -
CCNc1ncc2nc(-c3cn(C)c4ccccc34)c(=O)n(Cc3cccc(OC)c3)c2n1 | . | . | . | . | -
O=C1N=c2ccccc2=C1c1sc(Nc2ccc(O)cc2)nc1O | - | -65 | - | - | -
COc1ccc(Nc2ncc3nc(-c4cccs4)c(=O)n(Cc4cccc(OC)c4)c3n2)cc1 | . | . | . | . | 2.5µM
O=C(NCCN1CCOCC1)c1cnn(-c2nccc(-c3ccccc3C(F)(F)F)n2)c1C1CC1 | . | . | . | . | -
Nc1ccc(O)cc1 | . | ? | 13µM | . | -
O=C(Nc1ccccc1Cc1ccccc1)c1ccccc1NS(=O)(=O)c1ccc(Cl)s1 | - | - | - | - | 11µM
Fc1ccc(N=C2NN=C(c3cc(F)ccc3F)CS2)cc1 | - | - | - | - | ?
COC(c1ccccc1)(c1ccccc1)[C@H](Oc1nc(C)cc(C)n1)C(=O)O | . | - | . | . | .
CCc1ccccc1N/N=C(/C)c1c(O)cc(C)oc1=O | - | - | 11µM | - | -
SMILES | Tb PGK inh | PI4K2A block | GLS inh | CCT modulator | PINK1 modulator
CCCC1Nc2ccc(C(=O)O)cc2C2C=CCC12 (centres undefined) | ? | - | 10µM | - | -
Cc1c(C(=O)N2CCCC2)sc(NC(=O)c2cccc(Cl)c2)c1C#N | -[11.5 µM] | - | - | - | ?
CC1=NN(c2cc(Cl)c(S(=O)(=O)O)cc2Cl)C(=O)C1 | ? | - | - | - | -
Cc1cc(C(=O)N/N=C/c2ccc3c(c2)OCO3)c(C)o1 | - | - | - | - | -
N#C/C(=C/c1ccc(Sc2nc3ccccc3[nH]2)o1)c1cccc(Br)c1 | - | - | - | - | 18µM
Cn1c(NCCO)nc2c1c(=O)n(Cc1ccc(F)cc1)c(=O)n2C | - | - | - | - | -
COc1cc(Cl)c(CN2CCOc3ccc(CN4CCCCC4CO)cc3C2)cc1OC (centres undefined) | . | . | . | . | -
Cc1cccc(C(C)(C)C)c1OCCCCN1CCCC1 | - | - | - | -59 | -
COc1ccc(C(=O)c2ncc(C(F)(F)F)cc2Cl)cc1 | - | - | - | -146 | -
Cc1cccc(C(=O)Nc2sc(C(=O)N3CCCC3)c(C)c2C#N)c1 | - | -75 | - | - | -
COc1ccc(/C=N/NC(=S)N[C@H]2CC3CCC2C3)cc1 (some centres undefined) | - | - | - | -67.1 | -
O=C(ONC(=O)C1C2C=CC(C2)C1C(=O)NOC(=O)c1ccccc1)c1ccccc1 (centres undefined) | - | - | 12.6µM | - | -
COc1cccc(/C=N/Nc2ccc(S(=O)(=O)O)cc2)c1O | - | - | - | - | -
CCN1C(=O)/C(=C2/C=CC=CN2C)SC1=S | - | - | - | - | -
Cc1ccnc(NC(=O)c2ccc(OCC3CCCO3)cc2)c1 (centres undefined) | ? | -62.8 | - | - | -
Cc1cc(C)n(-c2cccc(C(=O)NCC3Cc4cc(Cl)cc(-c5cnccn5)c4O3)c2)n1 (centres undefined) | . | . | . | . | -
COc1ccc(-c2nc3ccccc3o2)cc1NC(=O)CSc1ccc(Cl)cc1 | - | - | - | -90 | -
COc1cccc(/C=N/Nc2snc(SC)c2C#N)c1O | - | - | - | - | 13µM
Cc1cc(-c2ccnc(-n3ncc(C(=O)NCCc4cccnc4)c3C)n2)c(C)s1 | . | . | . | . | -
Cn1c(=O)c2ccccc2n2c(=S)[nH]nc12 | ? | - | 10µM | - | -
CC1(C)CC(=O)C2=C(C1)Nc1ccccc1S2 | - | - | 10µM | - | -
COc1cc(N)ccc1C(=O)O | - | - | - | - | -
CCOC(=O)[C@@H]1[C@H]2COc3cc(OC)ccc3[C@H]2N2C(=O)N(c3ccc(C(F)(F)F)cc3)C(=O)[C@]12C | - | - | - | - | 40µM
COc1cccc(Nc2ncc3nc(CCc4ccccc4)c(=O)n(Cc4cccs4)c3n2)c1 | . | . | . | . | 28µM
COc1ccccc1-n1cc(C(=O)NCCN2Cc3ccccc3OC(c3ccsc3)C2)cn1 (centres undefined) | . | . | . | . | -
SMILES | Tb PGK inh | PI4K2A block | GLS inh | CCT modulator | PINK1 modulator
COC(=O)c1cc(O)cc(OC)c1Oc1cc(C)cc(O)c1C(=O)O | ? | - | 11µM | - | -
Cc1noc(C)c1C(=O)Nc1sc(C)c(-c2ccccc2)c1C#N | - | - | - | - | 28µM
COc1ccc(NC(=O)N2CCCc3ccccc32)cc1 | - | - | - | - | -
O=C(Nc1ccc(Cl)cc1)C1CCN(S(=O)(=O)c2ccc(Br)s2)CC1 | - | - | - | . | 17.8µM
O=C(NCC1CCC2(CCN(Cc3ccc4ncccc4c3)CC2)O1)C1CCCO1 (centres undefined) | . | . | . | . | -
CCOC(=O)N1CCC(Nc2ccc(Cl)cc2N)CC1 | . | - | . | . | .
CCOC(=O)N1CCN(C(=O)c2ccc3c(=O)n(Cc4ccc(Cl)cc4)c(=S)[nH]c3c2)CC1 | - | - | - | - | -
O=Cc1cccc(OC(=O)/C=C/c2ccco2)c1 | ? | - | 10µM | - | -
COc1ccc(C(=O)NC2CC2)cc1OC1CCN(Cc2ccccc2)CC1 | - | - | - | - | -
